In this test the target is Follistatin (Homo sapiens) (UniProt P19883). The test can be described thus: follistatin binders on small-molecule microarrays, primary screen, biochemical, small-molecule microarray, 635/667 nm fluorescence (AID 1132). The note with it: FST binding, 635 nm fluorescence, higher = more signal.
Chain of Follistatin (Homo sapiens) (P19883 whole entry, looked up): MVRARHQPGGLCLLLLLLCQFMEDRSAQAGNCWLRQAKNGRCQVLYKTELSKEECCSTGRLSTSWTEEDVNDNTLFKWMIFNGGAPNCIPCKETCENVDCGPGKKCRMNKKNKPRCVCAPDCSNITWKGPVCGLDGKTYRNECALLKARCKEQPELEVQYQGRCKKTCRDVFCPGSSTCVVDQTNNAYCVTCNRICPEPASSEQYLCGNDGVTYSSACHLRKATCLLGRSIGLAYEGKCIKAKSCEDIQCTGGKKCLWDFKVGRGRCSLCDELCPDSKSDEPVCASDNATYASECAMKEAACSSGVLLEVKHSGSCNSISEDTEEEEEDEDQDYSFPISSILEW
`CC(C)C(CO)N1C(=O)[C@@H]2[C@H]3C(=O)OCC=C[C@H]3OC23C=CCN(Cn2nnc4ccccc42)C(=O)[C@@H]13` (some centres not stated) had a composite z-score of -0.802.
`O=C1N(Cc2ccccc2)c2ccccc2[C@H]2OC(c3ccc(OCCCO)cc3)=N[C@@]12CCS(=O)(=O)c1ccccc1` came in with a composite z-score of 1.2.
`CCCNC(=O)[C@@H]1c2ccccc2C(=O)N(CC23CC4CC(CC(C4)C2)C3)[C@H]1c1ccc(CO)cc1` came in with a composite z-score of 1.34.
Take `C=C(C)[C@@H]1CC=C(C(O)C2C=CC3C(=O)N(C4CCCCC4)C(=O)C3N2Nc2ccc(OC)cc2)CC1` (some centres not stated): the composite z-score is 1.17.
The same measure for `OCCCC1=CC(c2cccs2)N(Cc2cccc(OC(F)(F)F)c2)CC1` (configuration not stated): -0.17; for `Cc1ccccc1C(O)C1C=CC2C(=O)N(Cc3ccccc3)C(=O)C2N1n1cnnc1` (configuration not stated): 1.07.
In the case of `COc1ccc([Si](C)(C)[C@H]2[C@H](CCO)O[C@@]3(C(=O)N(Cc4cccc(N5CCOC5=O)c4)c4ccccc43)[C@@H]2C)cc1`, the composite z-score is 0.433.
In the case of `COCCOC(=O)N1C(=O)[C@@]2(c3cc(C#CC4(O)CCCCCC4)ccc31)[C@H](C(=O)N1CCc3cc(OC)c(OC)cc3C1)[C@H]1C(=O)O[C@H](c3ccccc3)[C@H](c3ccccc3)N1[C@@H]2c1ccccc1OCCO` it was 1.36; in that of `CC(=O)NCCCC[C@@H]1NC(=O)[C@H]2C[C@@H](C(=O)NCCCCCN)[C@@H](c3cccc(OCCO)c3)N2C1=O`, 0.763; in that of `COc1ccc(C#Cc2ccc3c(c2)[C@]2(C(=O)N3)[C@H](C(=O)O)[C@H]3C(=O)O[C@H](c4ccccc4)[C@H](c4ccccc4)N3[C@@H]2c2ccc(OCCO)cc2)cc1`, 0.714.
As to `COCC1=C([C@H](O)CCc2ccccc2)[C@H](CO)[C@@H]2C(=O)N(C)C(=O)[C@@H]2C1`, the composite z-score worked out at 0.191.
In turn, `CC(C)(C)N1CC=CC23O[C@@H]4C=CCCOC(=O)C4[C@H]2C(=O)N(CCCO)[C@@H]3C1=O` (some centres not stated) gave a composite z-score of -0.103.
Turning to `O=C1O[C@H](c2ccccc2)[C@H](c2ccccc2)N2[C@H]1[C@@H](C(=O)N1CCCCCCC1)[C@]1(C(=O)Nc3ccccc31)[C@H]2c1ccc(O)cc1`, the composite z-score worked out at 1.55.
The same measure for `COC(=O)[C@]1(Cc2ccccc2CN=[N+]=[N-])N=C(c2ccc(OCCCO)cc2)O[C@@H]1c1ccccc1CN=[N+]=[N-]`: 1.17; for `O=C1c2ccccc2[C@](Cc2ccccc2I)(C(=O)NCC(F)(F)F)[C@H](c2ccc(CO)cc2)N1Cc1ccccc1`: 1.14; for `NC(=O)NCC#Cc1ccc2c(c1)[C@]1(C(=O)N2)[C@H](c2ccc(OCCO)cc2)N2[C@H](c3ccccc3)[C@H](c3ccccc3)OC(=O)[C@H]2[C@@H]1C(=O)N1CCCCCCC1`: 1.39.
As for `N#Cc1ccc(NN2C(C(O)c3ccco3)C=CC3C(=O)N(c4ccccc4)C(=O)C32)cc1` (configuration not stated), the composite z-score worked out at 0.552.

Source of the values: PubChem BioAssay.
